This is one part of a sample in which hits are shown more often than they occur.
CBX7 AlphaScr = blocks human CBX7 binding to H3K27me3 peptide; AlphaScreen His6-CBX7 / biotin-H3K27me3 peptide binding; stronger effect = lower value; 1.1% of 66,000 active; normalised signal (fraction of DMSO) (test concentration not listed); O95931; AID 1224903; in the data active means normalised signal below about 0.5
Target sequence (O95931 whole entry, looked up): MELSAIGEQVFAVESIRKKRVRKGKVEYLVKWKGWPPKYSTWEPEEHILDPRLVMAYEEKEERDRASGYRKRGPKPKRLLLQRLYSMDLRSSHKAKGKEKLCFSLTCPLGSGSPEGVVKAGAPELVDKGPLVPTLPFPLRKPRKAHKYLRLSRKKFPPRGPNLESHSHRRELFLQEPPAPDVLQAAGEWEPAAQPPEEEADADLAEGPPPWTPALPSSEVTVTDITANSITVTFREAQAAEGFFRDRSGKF
* marks the source's active call; other numbers are inactive results.

SMILES | CBX7 AlphaScr
COCCN(CCOC)S(=O)(=O)c1ccc(C(=O)Nc2nnc(C)o2)cc1 | 0.0057*
COc1ccc(-n2c(-c3ccc(Cl)cc3)cc3c2CC(C)(C)CC3=O)cc1 | 0.88
Cc1ccc(S(=O)(=O)Nc2nc3ccccc3nc2N2CCN(C)CC2)cc1 | 1
COCC(=O)NC(C)c1nc2ccccc2n1Cc1ccccc1C (stereo not given) | 1
O=C(COc1ccc(-c2nnc(N3CCOCC3)c3ccccc23)cc1)N1CCCCC1 | 1
CCn1c(C(=O)N2CCC(C(=O)N3CCN(c4cccc(C)c4)C(C)C3)CC2)cc2sccc21 (stereo not given) | 0.44*
Cc1ccc(Cl)cc1N1C(=O)C2C3c4ccccc4C(C)(c4ccccc43)C2C1=O (stereo not given) | 0.94
CCOc1ccc2nc(N3CCCC(C(=O)N4CCN(C)CC4)C3)sc2c1 (stereo not given) | 0.38*
CCOC(=O)c1[nH]c2ccc(OCc3ccccc3)cc2c1CCN1C(=O)c2ccccc2C1=O | 1.2
c1ccc(Nc2nc(-c3cccs3)cs2)cc1 | 0.9
CCCCn1c(CCNC(=O)Cc2ccccc2)nc2ccccc21 | 0.99
Cc1cc(C)n(-c2nc3ccccc3nc2Nc2ccc(N(C)C)cc2)n1 | 0.22*
Cc1c(C(=O)NCc2ccccc2)oc2ccc(S(=O)(=O)N3CCC4(CC3)OCCO4)cc12 | 0.98
Cc1oc(-c2ccc(Cl)cc2)nc1C(=O)NCCCN1CCOCC1 | 1.1
COc1ccc(CN2C(=O)c3cccnc3C2Nc2ccc(C)cc2)cc1 (stereo not given) | 0.5
CCOC(=O)c1cnc2ccc(OCC)cc2c1N1CCN(c2ccccn2)CC1 | 0.58
CCCCN(CCCC)CCCNC(=O)c1cc2sc(Cl)cc2n1C | 0.82
COc1ccc(-n2ccnc2SCC(=O)Nc2ccc(Cl)cc2)cc1 | 0.9
Cc1cc(N2CCCCC2)nc2ccc(NC(=O)CCC(=O)N3CCCC(C)C3)cc12 (stereo not given) | 0.48*
COc1ccc(-n2cc(C(=O)Nc3ccc(OC)c(OC)c3)c3ccccc3c2=O)cc1 | 0.83
CCc1cc(-c2n[nH]c(C)c2-c2ccc3c(c2)OCCO3)c(O)cc1O | 0.69
CCc1ccc2oc(-c3cccc(NC(=O)c4ncn[nH]4)c3)nc2c1 | 0.013*
CN(C)S(=O)(=O)c1ccc(C(=O)Nc2nnc(-c3ccc(Cl)s3)o2)cc1 | 0.22*
Cc1ccc(NC(=O)c2cc(S(=O)(=O)N3CCCCC3)ccc2F)cc1F | 1
Cc1ccc(N2C(=O)CC(Cc3ccccc3)C2=O)cc1Br (stereo not given) | 1.1
SMILES | CBX7 AlphaScr
CCC(=O)n1c2c(c3ccccc31)Nc1ccccc1N2 | 1.2
COc1ccc(CN2C(=O)c3cccnc3C2Nc2cc(Cl)ccc2C)cc1 (stereo not given) | 0.91
O=C(CCc1ccccc1)NC(c1cccs1)c1cc(Cl)c2cccnc2c1O (stereo not given) | 0.45*
COc1ccc(Nc2nc(-c3ccc(Cl)c(Cl)c3)cs2)cc1 | 0.78
CCOc1ccc(Nc2nnc(C(C)(C)C)c(=O)[nH]2)cc1 | 1
Cc1ccc2[nH]cc(CCNC(=O)c3ccccc3)c2c1 | 1.2
CCOC(=O)c1nnn(-c2nonc2N)c1CN1CCN(C)CC1 | 1
Cc1ccccc1Nc1c(-c2ccccn2)nc2ccccn12 | 0.13*
CCN(CC)S(=O)(=O)c1ccc2c(c1)N(CC(=O)Nc1ccc(C)cc1C)C(=O)CS2 | 1
COc1ccc(Cl)cc1S(=O)(=O)NCCc1c(C)[nH]c2ccc(C)cc12 | 0.48*
COc1ccc(OC)c(NC(=O)c2c(NCc3ccc(N(C)C)cc3)sc3c2CCCC3)c1 | 0.48*
CC1CCCCC1NC(=O)C1c2cccn2CC(=O)N1Cc1ccccc1 (stereo not given) | 1.1
COc1cc2c(C(=O)NCc3cccs3)cn(CC(C)C)c(=O)c2cc1OC | 0.99
CCOc1ccc(CCNC(=O)CCc2c(C)nc3c(-c4ccccc4)c(C)nn3c2C)cc1 | 1.2
Cc1cc(N2CCC(C)CC2)nc2ccc(NC(=O)CCC(=O)NCC3CCCO3)cc12 (stereo not given) | 0.84
CCN(CC)S(=O)(=O)c1ccc2c(c1)N(CC(=O)NC1CCCc3ccccc31)C(=O)CS2 (stereo not given) | 1
COC(=O)Nc1ccc2c(c1)N(C(=O)CCN1CCCCC1)c1ccccc1CC2 | 1
COCc1nnc(NC(=O)c2ccc(S(=O)(=O)N(C)Cc3ccccc3)cc2)o1 | 0.88
Cc1cc(N2CCC(C)CC2)nc2ccc(NC(=O)COc3ccc(Cl)cc3)cc12 | 1
O=C(Nc1ccc2[nH]c(=O)[nH]c2c1)C1COc2ccccc2O1 (stereo not given) | 1
CCn1cnc2cc(NCc3ccc(Cl)cc3)ccc21 | 0.89
CC(C)c1ccc(NC(=O)C(c2ccc3c(c2)OCO3)N2CCc3ccccc32)cc1 (stereo not given) | 0.66
CCOC(=O)c1[nH]c2ccc(OCc3ccccc3)cc2c1C | 1.1
CC(C)COc1ccc(C(=O)Nc2ccc3oc(-c4ccc(N(C)C)cc4)nc3c2)cc1 | 0.93
CCc1ccccc1NC(=O)CN(C)S(=O)(=O)c1cnc[nH]1 | 0.85
SMILES | CBX7 AlphaScr
O=C(c1cnn(-c2ccccc2)c1-n1cccc1)N1CCCC(C(=O)N2CCc3ccccc32)C1 (stereo not given) | 1.1
COc1ccc(Nc2ncc(C(=O)N3CCOCC3)c3ccccc23)cc1 | 1
O=C(O)CCc1ccc(-c2cccs2)n1-c1ccccc1F | 1.5
Cc1ccc(S(=O)(=O)Nc2ccccc2C(=O)Nc2nc3c(C)cccc3s2)cc1 | 0.87
c1cc2c(cc1Nc1nc3nonc3nc1Nc1ccc3c(c1)OCO3)OCO2 | 0.37*
COc1ccc(-c2csc(Nc3ccc(O)cc3)n2)cc1OC | 0.77
O=C(NC(C(=O)Nc1cccc(Cl)c1)c1ccccc1)c1ccccc1F (stereo not given) | 0.99
Cc1c(C(=O)Nc2nc3ccccc3s2)sc2nc(-c3ccccc3)cn12 | 1
COc1ccc(CNC(=O)CCc2nc3sc4c(c3c(=O)[nH]2)CCCC4)cc1 | 1.1
Nc1nonc1-c1noc(Cc2ccc(Cl)cc2)n1 | 0.98
COC(=O)c1c[nH]n2c(=O)c(Cc3ccc(F)cc3Cl)c(C)nc12 | 1.3
CCOc1ccc2c(c1)c(=O)c(S(=O)(=O)c1ccc(F)cc1)cn2CC(=O)Nc1cccc(C)c1 | 1
Cc1ccc(NC(=O)C(C)C)c(C(=O)c2ccccc2)c1 | 1
O=C(CCn1nc(-c2ccccc2)ccc1=O)NCCN1CCCC1 | 1.2
CCCC(=O)NC(c1cccs1)c1cc(Cl)c2cccnc2c1O (stereo not given) | 0.27*
CCN1CCN(c2oc(COc3ccc(F)cc3)nc2C#N)CC1 | 0.94
COc1ccc(-c2csc(NC(=O)c3ccc(S(=O)(=O)N4CCCCC4)cc3)n2)c(OC)c1 | 0.85
CC(C)CC(=O)NC(c1ccccc1)c1ccc2cccnc2c1O (stereo not given) | 0.044*
COc1ccc(-c2nc(CN3CCCC(C(=O)NCc4ccc(Cl)cc4)C3)c(C)o2)cc1 (stereo not given) | 0.96
CCOc1ccccc1Nc1nc(-c2ccccn2)cs1 | 0.6
N#Cc1nc(COc2ccc(F)cc2)oc1N1CCCCCC1 | 0.5*
CCOc1ccc(-c2nc3c(C(=O)OC)c[nH]n3c2NC2CCCCC2)cc1OC | 0.7
CCc1cc(-c2[nH]ncc2-c2ccc3c(c2)OCCO3)c(O)cc1OC | 0.38*
CC(C)Oc1ccc(C(=O)N2CC(=O)Nc3ccc(F)cc3C2c2ccccc2)cc1 (stereo not given) | 0.95
O=C(CSc1nnc(Cc2cc(=O)[nH]c(=O)[nH]2)n1-c1ccccc1)Nc1ccc2c(c1)OCO2 | 1
CCOC(=O)c1ccc(Nc2nnc(C(C)(C)C)c(=O)[nH]2)cc1 | 0.5*
CN(Cc1ccccc1)c1nc(-c2ccc([N+](=O)[O-])cc2)cs1 | 0.63
CC1(C)CC(=O)c2sc(NC(=O)Cc3ccc(F)cc3)nc2C1 | 0.96
